Results filed as inconclusive are left out. Values without a mark were called inactive. Activity calls are given as the source filed them. Calls come from the whole dose curve; as a rule, active = well fitted cell-killing curve with a large enough effect; inconclusive = small, poorly fitted or top-dose-only effect, or effect the other way; inactive = no such curve, though single readings can be large or run the other way.
Potency is the fitted concentration of half-maximal effect.

This assay can be described thus: Quantitative High-Throughput drug screen in 47 multiple myeloma cell lines against the NCATS MIPE library collection: KMS26_JCRB cell viability assay (AID 1918975). Note: nearly all actives have a fitted effect of over 45% in size. The settings on record: KMS26 myeloma cells viability, CellTiter-Glo ATP, 48 h; series mostly up to 45.8 µM; viability (% of DMSO): at the top concentration. The text has this:
PI: Beverly A. Mock Ph.D.
Laboratory of Cancer Biology and Genetics,
Center for Cancer Research, National Cancer Institute,
National Institute of Health, Bethesda, Maryland
Drug resistance and disease progression are common in multiple myeloma (MM) patients, underscoring the need for new therapeutic combinations. […] We hypothesized that effective combinations would reduce MYC expression and enhance p16 activity. […] These preclinical data identify potentially useful drug combinations for evaluation in drug-resistant MM and reveal potential mechanisms of combined drug sensitivity.
Described herein is the primary MIPE qHTS used to cherrypick compounds. Validated compounds were then further tested for potential synergistic activiy.
[1] Peat TJ, Gaikwad SM, Dubois W, Gyabaah-Kessie N, Zhang S, Gorjifard S, Phyo Z, Andres M, Hughitt VK, Simpson RM, Miller MA, Girvin AT, Taylor A, Williams D, D'Antonio N, Zhang Y, Rajagopalan A, Flietner E, Wilson K, Zhang X, Shinn P, Klumpp-Thomas C, McKnight C, Itkin Z, Chen L, Kazandijian D, Zhang J, Michalowski AM, Simmons JK, Keats J, Thomas CJ, Mock BA. Drug combinations identified by high-throughput screening promote cell cycle transition and upregulate Smad pathways in myeloma. Cancer Lett. 2023 Aug 1;568:216284. doi: 10.1016/j.canlet.2023.216284. Epub 2023 Jun 24. PMID: 37356470; PMCID: PMC10408729.
SEQUENCE No. (e.g., 1, 2, 3, etc.); […] (e.g., Cells, Incubation, Reagent, etc.); VALUE and DESCRIPTION.
1; Cells; 5 uL; white, solid bottom 1536-well Greiner assay plate.
2; Compounds; 23 nL; Kalypsis pin tool (Wako USA) equipped with a 1536-well pin head to transfer to the assay plates.
3; Incubation; 48 hours; 37C incubation.
4; Reagent;5uL; CellTiter Glo (Promega).
5; Detector; 425V; Luminescence; Viewlux PerkinElmer.
NOTES (numbers refer to Sequence numbers above)
1. The cell-based screening methods employed in this study were like those previously published. Briefly, the corresponding myeloma cell lines were screened in 1,536-well plates with 500 cells, 5-uL per well for inhibition of cell viability (assessed by measuring ATP levels with CellTiterGlo).
2. NCATS MIPE 4.0 library of approved and investigational drugs were added using the Kalypsis pin tool. Wells treated with DMSO only for 100% viability and media only wells for 0% viability were used as controls.
3. The assay plates were covered and incubated for 48 hours in a 37C, 5% CO2 incubator with controlled humidity.
4. After 48 hours, CellTilter-GloTM luminescent substrate mix (Promega) reagent was added to the assay plate and plates we incubated for 5 min at room temperature.
5. Signal was measured as median relative luminescence units on a ViewLux (PerkinElmer) multiplate reader.
[1] Heske CM, Davis MI, Baumgart JT, Wilson K, Gormally MV, Chen L, Zhang X, Ceribelli M, Duveau DY, Guha R, Ferrer M, Arnaldez FI, Ji J, Tran HL, Zhang Y, Mendoza A, Helman LJ, Thomas CJ. Matrix Screen Identifies Synergistic Combination of PARP Inhibitors and Nicotinamide Phosphoribosyltransferase (NAMPT) Inhibitors in Ewing Sarcoma. Clin Cancer Res. 2017 Dec 1;23(23):7301-7311. doi: 10.1158/1078-0432.CCR-17-1121. Epub 2017 Sep 12. PMID: 28899971; PMCID: PMC6636827.
With `CNC(=O)c1cc(Oc2ccc(NC(=O)Nc3cc(C(C)(C)C)nn3-c3ccc4ncccc4c3)c(F)c2)ccn1`, the Potency is 9.35 µM (active).
With `CNC(=O)c1c(F)cccc1Nc1nc(Nc2cc3c(cc2OC)CCN3C(=O)CN(C)C)nc2[nH]ccc12`, the Potency was 0.264 µM (active).
For `C[C@@H](Oc1cc(-n2cnc3ccc(CN4CCN(C)CC4)cc32)sc1C(N)=O)c1ccccc1C(F)(F)F`, the Potency is 5.26 µM (active).
Regarding `CC(C)c1ccccc1Cc1cc(C(=O)Nc2ccc(S(=O)(=O)c3ccccc3C(C)(C)C)cc2)c(O)c(O)c1O`, the Potency was 9.35 µM (active).
As for `COc1cc2c(Oc3ccc(-c4cnc(Nc5ccc(F)cc5)n(C)c4=O)cc3F)ccnc2cc1OCCCN1CCOCC1`, the Potency is 18.7 µM (active).
Take `Fc1cc(-c2cccc3ncc(-c4cnn(C5CCNCC5)c4)nc23)cc(F)c1CN1CCOCC1`: the Potency was 26.4 µM (active).
Turning to `CCOC(=O)C1=C(C)NC2=C(C(=O)CC(C)(C)C2)C1c1ccc(-c2ccccc2)cc1` (stereo not given), the Potency is 16.6 µM (active).
Consider `CC(C)(C)NC(=O)[C@H]1CN(Cc2cccnc2)CCN1C[C@@H](O)C[C@@H](Cc1ccccc1)C(=O)N[C@H]1c2ccccc2C[C@H]1O`, for which the Potency was 20.9 µM (active).
For the compound `O=c1[nH]c(=O)n(C2CCCO2)cc1F` (stereo not given), the “viability (% of DMSO)” value was 152% [at 92.2 µM].
Consider `Clc1cccc(-c2nnnn2Cc2cccnc2)c1Cl`, for which the “viability (% of DMSO)” value was 109%.
Take `CCOc1cc2ncc(C#N)c(Nc3ccc(F)c(Cl)c3)c2cc1NC(=O)C=CCN(C)C`: the Potency is 20.9 µM (active).
For the compound `O=C(c1cncc(Br)c1)N1CCC(N2CCCC2)CC1`, the “viability (% of DMSO)” value was 141%.
Turning to `Nc1ncnc2c1c(-c1cnc3[nH]ccc3c1)nn2C1CCCC1`, the Potency is 10.5 µM (active).
On to `Cn1cc(-c2[nH]c3cc(NC(=O)[C@H](N)C4CCCCC4)cc4c3c2C=NNC4=O)cn1`, for which the Potency was 8.33 µM (active).
`N#CCNC(=O)c1ccc(-c2ccnc(Nc3ccc(N4CCOCC4)cc3)n2)cc1`: the Potency was 18.7 µM (active).
Consider `Cc1cn2c(-c3cn[nH]c3)cnc2c(Nc2ccc(C(=O)N3CCNCC3)cc2F)n1`, for which the Potency was 16.6 µM (active).
In the case of `OCc1ccc(-c2ccc(-c3ccc(CO)s3)o2)s1`, the Potency was 11.8 µM (active).
As to `O=C(O)CO.[NH2-].[NH2-].[Pt+2]`, the “viability (% of DMSO)” value was 154%.
On to `Nc1ccccc1NC(=O)c1ccc(CNC(=O)OCc2cccnc2)cc1`, for which the Potency is 4.69 µM (active).
In the case of `Cc1c(CN2CCN(S(C)(=O)=O)CC2)sc2c(N3CCOCC3)nc(-c3cnc(N)nc3)nc12`, the Potency was 0.187 µM (active).
For the compound `COc1cc(=C2C=c3ccccc3=N2)[nH]c1=Cc1[nH]c(C)cc1C`, the Potency was 2.35 µM (active).
As to `Cc1[nH]nc2ccc(-c3cncc(OC[C@@H](N)Cc4ccccc4)c3)cc12`, the Potency is 2.64 µM (active).
As to `COc1cc2c(cc1-c1c(C)noc1C)ncc1[nH]c(=O)n([C@H](C)c3ccccn3)c12`, the Potency was 0.0264 µM (active).
As for `CN(c1ncccc1CNc1nc(Nc2ccc3c(c2)CC(=O)N3)ncc1C(F)(F)F)S(C)(=O)=O`, the Potency was 7.43 µM (active).
With `COc1cc2c(NC3CCN(C(C)C)CC3)nc(C3CCCCC3)nc2cc1OCCCN1CCCC1`, the Potency was 6.62 µM (active).
Regarding `CC[C@@H]1C(=O)N(C)c2cnc(Nc3ccc(C(=O)NC4CCN(C)CC4)cc3OC)nc2N1C1CCCC1`, the Potency is 3.72 µM (active).
As for `O=C(Nc1ncc(-c2cc(C(F)F)nn2-c2c(Cl)cccc2Cl)s1)C1CC1`, the Potency was 2.64 µM (active).
Take `COc1ccc(F)c(F)c1C(=O)c1cnc(NC2CCN(S(C)(=O)=O)CC2)nc1N`: the Potency was 2.64 µM (active).
In the case of `Nc1ccccc1NC(=O)c1ccc(CNc2nccc(-c3cccnc3)n2)cc1`, the Potency is 1.32 µM (active).
In the case of `CCOc1ccccc1OCCNC(C)Cc1ccc(OC)c(S(N)(=O)=O)c1` (stereo not given), the “viability (% of DMSO)” value is 99.2%.
For `Cc1ccc(C(=O)Nc2ccc(CN3CCN(C)CC3)c(C(F)(F)F)c2)cc1C#Cc1cnc2cccnn12`, the Potency is 6.62 µM (active).
Turning to `CC(C)c1cc(C(=O)N2Cc3ccc(CN4CCN(C)CC4)cc3C2)c(O)cc1O`, the Potency was 0.235 µM (active).
`COC(=O)[C@]12CCC(C)(C)C[C@@H]1[C@@H]1C(=O)C=C3[C@@]4(C)C=C(C#N)C(=O)C(C)(C)[C@@H]4CC[C@@]3(C)[C@]1(C)CC2`: the Potency was 0.209 µM (active).
Consider `COc1ccc(CC2c3cc(OC)c(OC)cc3CC[N+]2(C)CCC(=O)OCCCCCOC(=O)CC[N+]2(C)CCc3cc(OC)c(OC)cc3C2Cc2ccc(OC)c(OC)c2)cc1OC` (stereo not given), for which the viability (% of DMSO) is 102% [at 5.15 µM].
As for `Cc1ccc(S(=O)(=O)Nc2cc(Cl)ccc2C(=O)Nc2nc(-c3ccccc3)cs2)cc1`, the Potency is 18.7 µM (active).
Take `Nc1ccc(S(=O)(=O)Nc2ncccn2)cc1`: the “viability (% of DMSO)” value is 142%.
As for `CN(C)Cc1c(C(=O)NCCOc2ccc(C(=O)NO)cc2)oc2ccccc12`, the Potency is 1.05 µM (active).
The same measure, in the same setting: the figure for `CNC(=O)c1ccc(N2C(=S)N(c3cnc(C#N)c(C(F)(F)F)c3)C(=O)C23CCC3)cc1F` is 1.48 µM (active).
Still for that read-out and setting: the figure for `c1nc2nc(Nc3ccc(N4CCOCC4)cc3)nc(NC3CCCCC3)c2[nH]1` is 16.6 µM (active); for `O=C(c1ccc(Nc2nccc(-c3cc4ccccc4s3)n2)cc1)N1CCC(N2CCCC2)CC1` it is 16.6 µM (active).
